Results taken from the supplement of paper PMC11732987, “Enantioselective OTUD7B fragment discovery through chemoproteomics screening and high-throughput optimisation” (Communications Chemistry, 2025).

What was measured:
Assay in all cases: log2 ratio of Biotin-Ahx-Ub-VS probe labelling (fragment/DMSO); higher = less target engagement (more negative = stronger competition), active = hit call of the paper (q ≤ 0.05, log2 ratio ≤ -1)
Settings in all cases: compound concentration: 200 uM; treatment time: 3 h
[1] = biological target: T1, OTUD6B (UniProt Q8N6M0)
T1 sequence (whole entry): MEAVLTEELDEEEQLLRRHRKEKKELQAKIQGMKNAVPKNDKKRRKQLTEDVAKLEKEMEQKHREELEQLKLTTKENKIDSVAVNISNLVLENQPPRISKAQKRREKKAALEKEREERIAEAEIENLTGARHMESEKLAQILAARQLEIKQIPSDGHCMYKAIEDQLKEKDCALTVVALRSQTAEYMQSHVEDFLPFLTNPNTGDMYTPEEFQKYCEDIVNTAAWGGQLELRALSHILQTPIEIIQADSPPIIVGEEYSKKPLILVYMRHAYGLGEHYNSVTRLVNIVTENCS
Procedure, shortened: (§1)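 The table lists average log2 ratios of fragment over vehicle, from an unpaired t-test on global-median-normalised Spectronaut label-free quantities. Proteins with ≥2 unique peptides were used. Samples were HEK293T lysate (495 µg) treated in triplicate with fragment at 200 µM or vehicle for 3 h, then with Biotin-Ahx-Ub-VS (0.5 µM final) for 1 h, with labelled DUBs NeutrAvidin-enriched and run by diaPASEF LC-MS/MS.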

[2] = biological target: T2, OTUD7B (UniProt Q6GQQ9)
T2 sequence (whole entry): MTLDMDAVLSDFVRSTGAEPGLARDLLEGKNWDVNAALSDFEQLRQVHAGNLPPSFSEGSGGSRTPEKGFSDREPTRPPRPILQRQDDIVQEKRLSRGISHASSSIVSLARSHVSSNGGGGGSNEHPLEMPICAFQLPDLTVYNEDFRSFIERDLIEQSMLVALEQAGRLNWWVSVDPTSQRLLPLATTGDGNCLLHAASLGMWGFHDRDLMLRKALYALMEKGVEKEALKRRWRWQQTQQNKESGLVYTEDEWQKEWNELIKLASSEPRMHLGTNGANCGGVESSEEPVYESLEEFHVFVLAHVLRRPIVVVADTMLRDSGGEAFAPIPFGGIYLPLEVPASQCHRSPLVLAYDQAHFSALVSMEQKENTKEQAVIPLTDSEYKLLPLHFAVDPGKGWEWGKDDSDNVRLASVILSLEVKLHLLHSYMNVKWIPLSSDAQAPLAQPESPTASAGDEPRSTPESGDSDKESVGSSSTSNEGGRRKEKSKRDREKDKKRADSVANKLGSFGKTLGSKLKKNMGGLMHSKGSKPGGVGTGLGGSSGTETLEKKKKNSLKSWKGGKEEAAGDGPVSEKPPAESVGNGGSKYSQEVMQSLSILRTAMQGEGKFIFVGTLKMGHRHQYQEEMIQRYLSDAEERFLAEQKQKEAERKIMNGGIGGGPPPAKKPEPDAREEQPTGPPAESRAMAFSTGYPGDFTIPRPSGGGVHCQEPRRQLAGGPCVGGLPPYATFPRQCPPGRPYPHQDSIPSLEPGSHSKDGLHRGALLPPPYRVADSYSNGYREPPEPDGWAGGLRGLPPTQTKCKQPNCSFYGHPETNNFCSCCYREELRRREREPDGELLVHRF
Procedure, shortened: as §1

[3] = biological target: PRPF8 (UniProt Q6P2Q9)
Procedure, shortened: as §1

[4] = biological target: T3, PSMD7 (UniProt P51665)
T3 sequence (whole entry): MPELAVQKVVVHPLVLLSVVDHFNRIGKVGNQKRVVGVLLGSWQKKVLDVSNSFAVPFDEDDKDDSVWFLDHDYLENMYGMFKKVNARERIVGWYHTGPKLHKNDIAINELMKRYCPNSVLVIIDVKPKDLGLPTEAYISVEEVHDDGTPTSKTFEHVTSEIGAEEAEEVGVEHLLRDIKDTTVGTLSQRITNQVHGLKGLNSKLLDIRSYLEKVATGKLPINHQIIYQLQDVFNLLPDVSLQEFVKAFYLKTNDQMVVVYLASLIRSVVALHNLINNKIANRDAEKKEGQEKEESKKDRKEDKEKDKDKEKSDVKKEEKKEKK
Procedure, shortened: as §1

[5] = biological target: UCHL1 (UniProt P09936)
Chain of UCHL1 (P09936 whole entry, looked up): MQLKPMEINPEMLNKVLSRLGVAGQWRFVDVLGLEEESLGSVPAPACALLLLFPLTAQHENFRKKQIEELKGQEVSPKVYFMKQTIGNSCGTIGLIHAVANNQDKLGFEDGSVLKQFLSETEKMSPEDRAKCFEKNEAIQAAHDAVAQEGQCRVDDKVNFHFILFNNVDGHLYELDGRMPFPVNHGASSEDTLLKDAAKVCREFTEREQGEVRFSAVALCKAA
Procedure, shortened: as §1

[6] = biological target: T4, UCHL3 (UniProt P15374)
T4 sequence (whole entry): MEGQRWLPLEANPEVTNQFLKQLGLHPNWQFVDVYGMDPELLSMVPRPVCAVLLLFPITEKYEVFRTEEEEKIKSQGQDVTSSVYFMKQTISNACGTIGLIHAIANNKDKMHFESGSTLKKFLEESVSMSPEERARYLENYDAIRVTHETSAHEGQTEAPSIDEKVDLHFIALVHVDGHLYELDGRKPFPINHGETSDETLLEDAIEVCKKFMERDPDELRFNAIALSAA
Procedure, shortened: as §1

[7] = biological target: T5, UCHL5 (UniProt Q9Y5K5)
T5 sequence (whole entry): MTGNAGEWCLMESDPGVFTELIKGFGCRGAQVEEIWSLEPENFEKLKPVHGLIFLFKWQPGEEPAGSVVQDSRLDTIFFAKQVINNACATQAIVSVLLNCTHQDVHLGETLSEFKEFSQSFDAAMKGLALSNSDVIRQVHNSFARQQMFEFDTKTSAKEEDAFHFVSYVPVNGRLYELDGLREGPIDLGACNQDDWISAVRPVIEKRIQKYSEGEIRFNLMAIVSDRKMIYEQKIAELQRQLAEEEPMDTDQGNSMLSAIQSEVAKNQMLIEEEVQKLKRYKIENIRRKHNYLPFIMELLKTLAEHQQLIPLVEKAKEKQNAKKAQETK
Procedure, shortened: as §1

[8] = biological target: USP10 (UniProt Q14694)
Chain of USP10 (Q14694 whole entry): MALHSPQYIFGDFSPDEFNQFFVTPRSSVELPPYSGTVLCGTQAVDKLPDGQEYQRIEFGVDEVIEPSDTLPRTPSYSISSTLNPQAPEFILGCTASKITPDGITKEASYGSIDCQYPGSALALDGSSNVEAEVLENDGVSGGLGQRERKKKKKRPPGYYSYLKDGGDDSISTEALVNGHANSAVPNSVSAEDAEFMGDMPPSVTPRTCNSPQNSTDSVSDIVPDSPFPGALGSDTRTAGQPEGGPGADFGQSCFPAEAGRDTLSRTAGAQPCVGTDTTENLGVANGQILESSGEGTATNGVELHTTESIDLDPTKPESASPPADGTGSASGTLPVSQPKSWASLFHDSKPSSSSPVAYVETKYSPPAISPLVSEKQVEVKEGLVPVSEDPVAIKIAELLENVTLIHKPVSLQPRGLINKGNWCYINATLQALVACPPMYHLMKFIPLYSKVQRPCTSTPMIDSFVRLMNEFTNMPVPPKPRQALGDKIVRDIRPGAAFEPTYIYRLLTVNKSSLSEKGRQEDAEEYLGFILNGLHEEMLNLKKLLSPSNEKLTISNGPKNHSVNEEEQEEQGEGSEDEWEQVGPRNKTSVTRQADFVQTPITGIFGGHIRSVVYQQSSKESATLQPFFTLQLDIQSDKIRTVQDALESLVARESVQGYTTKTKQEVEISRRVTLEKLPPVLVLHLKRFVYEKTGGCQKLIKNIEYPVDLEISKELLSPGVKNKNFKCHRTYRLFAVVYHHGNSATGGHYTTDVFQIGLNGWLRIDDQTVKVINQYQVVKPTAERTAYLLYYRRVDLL
Procedure, shortened: as §1

[9] = biological target: T6, USP15 (UniProt Q9Y4E8)
T6 sequence (whole entry): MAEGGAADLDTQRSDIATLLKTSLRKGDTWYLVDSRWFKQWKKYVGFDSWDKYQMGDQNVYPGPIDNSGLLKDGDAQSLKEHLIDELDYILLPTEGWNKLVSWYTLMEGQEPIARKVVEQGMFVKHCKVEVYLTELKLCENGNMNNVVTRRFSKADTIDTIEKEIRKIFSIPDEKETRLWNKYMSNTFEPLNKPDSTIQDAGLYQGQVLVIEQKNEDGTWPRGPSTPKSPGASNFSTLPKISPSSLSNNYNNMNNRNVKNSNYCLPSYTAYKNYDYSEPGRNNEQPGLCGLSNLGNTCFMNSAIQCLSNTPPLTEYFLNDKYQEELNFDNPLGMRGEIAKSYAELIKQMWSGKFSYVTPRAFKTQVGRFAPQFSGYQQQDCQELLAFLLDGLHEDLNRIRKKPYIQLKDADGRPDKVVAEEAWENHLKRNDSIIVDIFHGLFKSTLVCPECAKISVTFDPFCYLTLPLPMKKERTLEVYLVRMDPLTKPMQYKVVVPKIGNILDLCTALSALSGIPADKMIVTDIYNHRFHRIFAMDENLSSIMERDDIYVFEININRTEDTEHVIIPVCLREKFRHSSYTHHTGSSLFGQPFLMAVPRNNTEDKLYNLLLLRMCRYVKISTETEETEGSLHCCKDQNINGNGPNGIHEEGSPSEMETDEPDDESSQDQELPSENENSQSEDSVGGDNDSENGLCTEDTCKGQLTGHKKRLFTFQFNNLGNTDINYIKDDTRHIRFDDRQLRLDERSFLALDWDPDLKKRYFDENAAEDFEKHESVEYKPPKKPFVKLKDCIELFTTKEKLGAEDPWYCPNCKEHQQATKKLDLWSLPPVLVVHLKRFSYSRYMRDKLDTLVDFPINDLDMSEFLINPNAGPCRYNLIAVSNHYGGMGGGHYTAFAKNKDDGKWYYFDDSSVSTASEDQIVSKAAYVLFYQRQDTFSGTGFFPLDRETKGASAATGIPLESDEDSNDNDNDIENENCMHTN
Procedure, shortened: as §1

[10] = biological target: USP16 (UniProt Q9Y5T5)
Chain of USP16 (Q9Y5T5 whole entry, looked up): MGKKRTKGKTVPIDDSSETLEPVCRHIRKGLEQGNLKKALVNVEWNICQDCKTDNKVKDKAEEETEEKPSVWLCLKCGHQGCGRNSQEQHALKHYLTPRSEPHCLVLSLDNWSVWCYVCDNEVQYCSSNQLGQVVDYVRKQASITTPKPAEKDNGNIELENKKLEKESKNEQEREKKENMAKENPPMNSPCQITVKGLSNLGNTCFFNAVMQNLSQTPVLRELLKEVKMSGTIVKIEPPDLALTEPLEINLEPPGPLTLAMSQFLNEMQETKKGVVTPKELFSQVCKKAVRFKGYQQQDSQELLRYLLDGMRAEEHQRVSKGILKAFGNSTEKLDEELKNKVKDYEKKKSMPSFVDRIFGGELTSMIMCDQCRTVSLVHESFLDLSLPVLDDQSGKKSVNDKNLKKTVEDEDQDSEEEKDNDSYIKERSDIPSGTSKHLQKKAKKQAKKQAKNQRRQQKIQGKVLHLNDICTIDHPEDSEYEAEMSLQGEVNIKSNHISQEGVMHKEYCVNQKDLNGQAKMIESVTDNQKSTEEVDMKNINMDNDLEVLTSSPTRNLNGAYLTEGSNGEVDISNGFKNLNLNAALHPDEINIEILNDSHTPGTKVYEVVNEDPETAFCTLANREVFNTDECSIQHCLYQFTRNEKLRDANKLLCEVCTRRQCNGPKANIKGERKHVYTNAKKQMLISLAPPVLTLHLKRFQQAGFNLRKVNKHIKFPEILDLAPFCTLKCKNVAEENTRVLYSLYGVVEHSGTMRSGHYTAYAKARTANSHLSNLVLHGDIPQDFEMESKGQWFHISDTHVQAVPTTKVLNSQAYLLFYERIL
Procedure, shortened: as §1

Measured: log2 ratio of Biotin-Ahx-Ub-VS probe labelling

O=C(CCl)N(Cc1ccsc1)C1CC1
inactive: [1] 0.0351 | [2] -0.317 | [3] -0.0299 | [4] -0.114 | [5] -0.773 | [6] 0.415 | [7] -0.238 | [8] -0.125 | [9] 0.02 | [10] 0.463
